Results reported in PubChem BioAssay AID1159580 (chemical genetic matrix, 2015).
Where “and” joins values, the source holds several entries; their conditions need not be identical. Equal values may be shown once. The campaign covered roughly 5,500 compounds. About 2,000 (36%) were called active. About 18% were inconclusive and are not listed. No stated cut-off is given here; in the data, active means normalized growth mostly below about 0.91 (no sharp cut-off); inconclusive means no clear call, values can overlap the other calls; inactive means mostly above about 0.92. Some of the results follow.

Experiment: chemical genetic growth profiling, strain panel (AID 1159580);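 further: tested at 20 µM; growth read once vehicle control cultures reached saturation at 30 °C; 1 = growth at the plate median or of vehicle wells; lower values mean less growth of the strain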
Details: S. cerevisiae deletion strains, growth OD

Measured: normalized growth

COc1cc2cc3c4cc(OC)c(OC)cc4cc[n+]3c(C)c2cc1OC
inactive: locus YAL021C, strain ccr4, hits give low values 1.05 | locus YAL026C, strain drs2, hits give low values 1.03 | locus YAL030W, strain snc1, hits give low values 1.01 | locus YBL061C, strain skt5, hits give low values 1.02 | locus YBR009C, strain hhf1, hits give low values 1.01 | locus YBR021W, strain FUR4, hits give low values 1 | locus YBR023C, strain chs3, hits give low values 1.01 | locus YBR171W, strain sec66, hits give low values 1.03 | locus YBR229C, strain ROT2, hits give low values 1.01 | locus YBR231C, strain swc5, hits give low values 1 | locus YBR279W, strain paf1, hits give low values 1.01 | locus YCL011C, strain gbp2, hits give low values 1.01 | locus YCL016C, strain dcc1, hits give low values 0.997 | locus YCL029C, strain bik1, hits give low values 1.01 | locus YCL061C, strain MRC1, hits give low values 1.01 | locus YCL069W, strain vba3, hits give low values 1.01 | locus YCR088W, strain abp1, hits give low values 1.01 | locus YDL005C, strain med2, hits give low values 1.02 | locus YDL035C, strain GPR1, hits give low values 0.998 | locus YDL040C, strain nat1, hits give low values 0.992 | locus YDL074C, strain BRE1, hits give low values 0.996 | locus YDL101C, strain DUN1, hits give low values 1.01 | locus YDL134C, strain PPH21, hits give low values 0.982 | locus YDL185W, strain tfp1, hits give low values 1.02 | locus YDL192W, strain arf1, hits give low values 1 | locus YDR001C, strain nth1, hits give low values 1.01 | locus YDR069C, strain doa4, hits give low values 1.02 | locus YDR101C, strain arx1, hits give low values 1.01 | locus YDR137W, strain rgp1, hits give low values 1.06 | locus YDR159W, strain sac3, hits give low values 1 | locus YDR162C, strain NBP2, hits give low values 0.999 | locus YDR195W, strain ref2 0.97 | locus YDR297W, strain sur2, hits give low values 1.01 | locus YDR318W, strain mcm21, hits give low values 0.987 | locus YDR334W, strain swr1, hits give low values 1.02 | locus YDR335W, strain msn5, hits give low values 1.01 | locus YDR388W, hits give low values 1 | locus YDR392W, strain spt3, hits give low values 0.848 | locus YDR502C, strain sam2, hits give low values 0.987 | locus YEL003W, strain gim4, hits give low values 1.01 | locus YEL037C, strain rad23, hits give low values 1.01 | locus YEL061C, strain CIN8 (second series), hits give low values 1.01 | locus YEL061C, strain CIN8, hits give low values 1.01 | locus YER015W, strain faa2, hits give low values 1.01 | locus YER016W, strain bim1, hits give low values 1 | locus YER110C, hits give low values 1.02 | locus YER111C, strain swi4, hits give low values 1.03 | locus YER155C, strain BEM2 (second series), hits give low values 0.97 | locus YER155C, strain BEM2, hits give low values 1.01 | locus YER167W, strain BCK2, hits give low values 1 | locus YFR010W, strain ubp6, hits give low values 1.03 | locus YGL078C, strain dbp3, hits give low values 0.997 | locus YGL086W, strain mad1, hits give low values 1.03 | locus YGL167C, strain pmr1, hits give low values 1.01 | locus YGL173C, strain kem1, hits give low values 1.03 | locus YGL227W, strain vid30, hits give low values 1.01 | locus YGL240W, strain doc1, hits give low values 0.999 | locus YGL248W, strain PDE1, hits give low values 0.997 | locus YGL253W, strain hxk2, hits give low values 1.03 | locus YGR135W, strain pre9, hits give low values 0.988 | locus YGR229C, strain SMI1, hits give low values 1.01 | locus YGR252W, strain gcn5, hits give low values 0.904 | locus YHR013C, strain ard1, hits give low values 1.01 | locus YHR027C, strain rpn1, hits give low values 1.04 | locus YHR030C, strain SLT2, hits give low values 1.01 and 0.988 | locus YHR079C, strain IRE1 (second series), hits give low values 1.02 | locus YHR079C, strain IRE1, hits give low values 1 | locus YHR094C, strain hxt1, hits give low values 1.01 | locus YHR129C, strain ARP1, hits give low values 1 | locus YHR142W, strain chs7, hits give low values 1.01 | locus YHR200W, strain rpn10, hits give low values 0.994 | locus YIL066C, strain RNR3, hits give low values 1.01 | locus YIL073C, strain SPO22, hits give low values 1.01 | locus YIL125W, strain kgd1, hits give low values 1.01 | locus YIR030C, strain dcg1, hits give low values 1 | locus YJL092W, strain hpr5, hits give low values 1.01 | locus YJL095W, strain BCK1 (second series), hits give low values 1.01 | locus YJL095W, strain BCK1, hits give low values 1.01 and 0.99 | locus YJL115W, strain asf1, hits give low values 1.01 | locus YJL129C, strain trk1, hits give low values 1.02 | locus YJL134W, strain LCB3, hits give low values 1.01 | locus YJL154C, strain vps35, hits give low values 1.01 | locus YJL164C, strain tpk1, hits give low values 0.984 | locus YJL166W, strain qcr8, hits give low values 1.02 | locus YJL168C, strain set2, hits give low values 1.01 | locus YJL187C, strain SWE1 (second series), hits give low values 0.991 | locus YJL187C, strain SWE1, hits give low values 1.01
